Inconclusive results are not listed. Activity calls are given as the source filed them. Unless noted, the call rests on the fitted dose curve; in most records, active means well fitted curve in the direction sought with a large enough effect in the repeat runs; inconclusive means weak or mixed curves; inactive means no such curve, though single readings can be large; an effect the other way counts as inactive or inconclusive.
How the values were obtained:
[1] = biological target: Thyrotropin receptor (Homo sapiens) (UniProt P16473); test: qHTS assay to identify small molecule agonists of the thyroid stimulating hormone receptor (TSHR) signaling pathway (AID 1224843; calls by dose curve; further: nearly all actives have a fitted effect of over 45% in size)
Procedure, shortened: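 Screening of the Tox21 10K collection used HEK293 cells engineered with TSHR at 800 cells per well. After a 30-min room-temperature compound exposure, HTRF cAMP reagents were added and fluorescence recorded 1 h later.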

[2] = qHTS assay to identify small molecule agonists of the hypoxia (HIF-1) signaling pathway - cell viability counter screen (AID 1224844; calls by dose curve; further: nearly all actives have a fitted effect of over 50% in size)
Procedure, shortened: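 Cells (HRE-bla ME-180, 2,000 per well) sat 5 hrs at 37C, got compound for 17 hrs, were read for CCF4-AM FRET, and were finally lysed with CellTiter-Glo for a 30 min room-temperature luminescence read.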

[3] = qHTS assay to identify small molecule agonists of H2AX (AID 1224845; active means well fitted activation curve with a large enough effect in the signal ratio in the repeat runs, not every such curve was filed as active; the % refers to the signal ratio)
Procedure, shortened: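 Phospho-H2AX Ser139 measured by HTRF (ex 320 nm; em 665 and 620 nm) after 24 hr antibody incubation. Compounds, 15 concentrations, 0.76% DMSO, were applied to CHO-K1 cells for 3hr at 37C before lysis.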

[4] = qHTS assay to identify small molecule agonists of the hypoxia (HIF-1) signaling pathway (AID 1224846; active means well fitted activation curve with a large enough effect in the signal ratio in the repeat runs, not every such curve was filed as active; the % refers to the signal ratio)
Procedure, shortened: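 A low-serum medium (0.5% dialyzed FBS) holding 2,000 HRE-bla ME-180 cells per well is preincubated for 5 hrs, dosed with compounds by pintool, and kept a further 17 hrs at 37C, 5% CO2 before CCF4-AM FRET detection of beta-lactamase.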

[5] = qHTS assay to identify small molecule agonists of H2AX - cell viability counter screen (AID 1224847; calls by dose curve;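 further: wild-type CHO-K1 cells; top concentration of the series differs between compounds; nearly all actives have a fitted effect of over 30% in size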)
Procedure, shortened: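 For this counter screen, overnight-attached CHO-K1 cells received test compounds (15 concentrations, 0.76% DMSO final); 3 hr later at 37C, CellTiter-Glo reagent was added and luminescence recorded after 30 min at room temperature.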

[6] = qHTS RealTime-Glo MT Cell Viability Assay in HepG2 cells - 24 hour (AID 1224867); further: nearly all actives have a fitted effect of over 50% in size
Procedure, shortened: (§1)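 Cells + NanoLuc/prosubstrate dispensed (600 cells/well) → 5 h at 37 C/5% CO2 → compounds in DMSO transferred → 40 h incubation at 37 C, luminescence read at 0, 8, 16, 24, 32, 40 h.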

[7] = qHTS RealTime-Glo MT Cell Viability Assay in HEK293 cells - 32 hour (AID 1224868); further: top concentration of the series differs between compounds; nearly all actives have a fitted effect of over 50% in size
Procedure, shortened: (§2)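 Tox21 10K qHTS, HEK293, 600 cells/well, RealTime-Glo reagent co-dispensed with cells; 5 h preincubation, compound by pintool, 37 C, luminescence at 0–40 h.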

[8] = A CellTox Green Cytotoxicity Assay to monitor cytotoxicity in HEK293 cells - 0 hour (AID 1224869); further: nearly all actives have a fitted effect of over 50% in size
Procedure, shortened: (§3)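 Fluorescence intensity, read at 0, 8, 16, 24, 32 and 40 h of compound treatment, reflected dye binding to DNA of dead HEK293 cells; compounds (23 nL, DMSO) were added 5 h after plating cells with reagent.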

[9] = qHTS RealTime-Glo MT Cell Viability Assay in HepG2 cells - 40 hour (AID 1224870); further: nearly all actives have a fitted effect of over 50% in size
Procedure, shortened: (§4)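 Real-time viability: cells seeded at 600 per well together with NanoLuc and cell-permeant prosubstrate, compounds added after 5 h incubation. Luminescence tracked at 0, 8, 16, 24, 32 and 40 h of exposure.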

[10] = A CellTox Green Cytotoxicity Assay to monitor cytotoxicity in HEK293 cells - 40 hour (AID 1224871); further: nearly all actives have a fitted effect of over 45% in size
Procedure, shortened: as §3

[11] = qHTS RealTime-Glo MT Cell Viability Assay in HepG2 cells - 8 hour (AID 1224873); further: nearly all actives have a fitted effect of over 55% in size
Procedure, shortened: as §4

[12] = A CellTox Green Cytotoxicity Assay to monitor cytotoxicity in HEK293 cells - 24 hour (AID 1224875); further: series mostly up to about 77 µM; nearly all actives have a fitted effect of over 45% in size
Procedure, shortened: as §3

[13] = A CellTox Green Cytotoxicity Assay to monitor cytotoxicity in HepG2 cells - 16 hour (AID 1224876); further: nearly all actives have a fitted effect of over 45% in size
Procedure, shortened: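 Using 1536-well format, dye-containing HepG2 suspension was seeded, allowed 5 h at 37 C/5% CO2, dosed by pintool with compounds, positive and negative controls, and imaged for fluorescence across 40 h.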

[14] = qHTS RealTime-Glo MT Cell Viability Assay in HepG2 cells - 32 hour (AID 1224877); further: nearly all actives have a fitted effect of over 55% in size
Procedure, shortened: as §1

[15] = qHTS RealTime-Glo MT Cell Viability Assay in HEK293 cells - 16 hour (AID 1224872)
Procedure, shortened: as §2

[16] = qHTS RealTime-Glo MT Cell Viability Assay in HEK293 cells - 40 hour (AID 1224874); conditions: RealTime-Glo luminescence, active compounds read low; further: nearly all actives have a fitted effect of over 50% in size
Procedure, shortened: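 Viable HEK293 cells reduce a cell-permeant prosubstrate; the product diffuses out and is consumed by NanoLuc in the medium to give light. Compounds went in after a 5 h incubation and plates were read over the treatment course.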
On the % scale 0 is the no-effect control and ±100 the full control effect.

Sequence of Thyrotropin receptor (Homo sapiens) (P16473 whole entry, looked up): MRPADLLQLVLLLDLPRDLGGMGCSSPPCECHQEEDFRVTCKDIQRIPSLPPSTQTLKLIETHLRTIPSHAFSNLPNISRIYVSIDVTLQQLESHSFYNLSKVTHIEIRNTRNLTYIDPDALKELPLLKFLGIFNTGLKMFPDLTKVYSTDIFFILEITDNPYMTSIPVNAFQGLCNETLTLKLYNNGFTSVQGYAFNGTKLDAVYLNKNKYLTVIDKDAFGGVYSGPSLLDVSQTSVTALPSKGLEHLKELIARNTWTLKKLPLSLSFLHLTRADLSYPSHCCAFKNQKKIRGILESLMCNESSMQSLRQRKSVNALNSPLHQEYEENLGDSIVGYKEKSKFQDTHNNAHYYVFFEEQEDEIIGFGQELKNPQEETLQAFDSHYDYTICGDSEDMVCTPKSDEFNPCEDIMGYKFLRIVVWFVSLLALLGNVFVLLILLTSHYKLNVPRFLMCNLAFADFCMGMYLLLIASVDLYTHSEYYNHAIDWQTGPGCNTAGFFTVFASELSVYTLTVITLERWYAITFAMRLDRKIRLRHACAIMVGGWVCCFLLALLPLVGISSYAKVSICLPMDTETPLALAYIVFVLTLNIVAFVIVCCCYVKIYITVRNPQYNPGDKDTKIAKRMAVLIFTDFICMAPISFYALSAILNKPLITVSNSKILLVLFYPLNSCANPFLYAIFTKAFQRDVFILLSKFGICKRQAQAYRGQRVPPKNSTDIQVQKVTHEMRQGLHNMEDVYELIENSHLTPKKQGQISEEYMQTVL

C=CCN(CC=C)CC=C
inactive: Potency [1] | outcome [2] | outcome [3] | outcome [4] | outcome [5] | outcome [6] | outcome [7] | outcome [8] | outcome [9] | Potency [10] | outcome [11] | Potency [12] | Potency [13] | outcome [14]

O=C(O)/C=C(\CC(=O)O)C(=O)O
inactive: Potency [1] | outcome [2] | outcome [3] | outcome [5] | outcome [6] | outcome [7] | outcome [8] | outcome [9] | Potency [10] | outcome [15] | outcome [11] | Potency [12] | Potency [13] | outcome [14]

CC(C)=CCC/C(C)=C\C#N
inactive: Potency [1] | outcome [2] | outcome [4] | outcome [5] | outcome [6] | outcome [7] | outcome [8] | outcome [9] | Potency [10] | outcome [15] | outcome [11] | max response [16] 15.8% | Potency [12] | Potency [13] | outcome [14]

COCCCOc1cc(C[C@@H](C[C@H](N)[C@@H](O)C[C@H](C(=O)NCC(C)(C)C(N)=O)C(C)C)C(C)C)ccc1OC
inactive: Potency [1] | outcome [2] | outcome [4] | outcome [5] | outcome [6] | outcome [7] | outcome [8] | outcome [9] | Potency [10] | outcome [15] | outcome [11] | max response [16] 2.37% | Potency [13] | outcome [14]

CNCCc1ccccn1
inactive: Potency [1] | outcome [2] | outcome [3] | outcome [5] | outcome [6] | outcome [7] | outcome [9] | Potency [10] | outcome [15] | outcome [11] | max response [16] -0.337% | Potency [12] | Potency [13] | outcome [14]

COc1cc(NS(=O)(=O)c2ccc(N)cc2)ncn1
inactive: Potency [1] | outcome [2] | outcome [3] | outcome [5] | outcome [6] | outcome [7] | outcome [9] | outcome [15] | outcome [11] | Potency [12] | Potency [13] | outcome [14]

O=CN1CCCCC1
inactive: Potency [1] | outcome [2] | outcome [3] | outcome [4] | outcome [5] | outcome [6] | outcome [8] | outcome [9] | outcome [15] | outcome [11] | max response [16] 1.3% | Potency [12] | Potency [13] | outcome [14]

O=C1CC2(CCCC2)CC(=O)N1CCNCC1COc2ccccc2O1 (stereo unspecified)
inactive: Potency [1] | outcome [2] | outcome [4] | outcome [5] | outcome [6] | outcome [7] | outcome [8] | outcome [9] | Potency [10] | outcome [15] | outcome [11] | max response [16] -2.45% | Potency [12] | Potency [13] | outcome [14]

C=CCON/C(CCC)=C1\C(=O)CC(C)(C)C(C(=O)OC)=C1O
inactive: Potency [1] | outcome [2] | outcome [3] | outcome [4] | outcome [6] | outcome [7] | outcome [8] | outcome [9] | outcome [15] | outcome [11] | Potency [12] | outcome [14]

C/C(Cl)=C/CCl
inactive: Potency [1] | outcome [2] | outcome [3] | outcome [4] | outcome [6] | outcome [7] | outcome [8] | outcome [9] | Potency [10] | outcome [15] | outcome [11] | max response [16] 16% | Potency [12] | Potency [13] | outcome [14]

O=C(OOC(=O)c1ccccc1)c1ccccc1
inactive: Potency [1] | outcome [2] | outcome [3] | outcome [4] | outcome [6] | outcome [8] | outcome [9] | Potency [10] | outcome [11] | Potency [13] | outcome [14]

CCN(CC)CC(=O)Oc1ccc(NC(C)=O)cc1
inactive: Potency [1] | outcome [2] | outcome [4] | outcome [5] | outcome [6] | outcome [8] | outcome [9] | Potency [10] | outcome [11] | Potency [12] | Potency [13] | outcome [14]

C[C@@H]1CC[C@@]2(OC1)O[C@H]1C[C@H]3[C@@H]4CC[C@H]5C[C@@H](O)CC[C@]5(C)[C@H]4CC(=O)[C@]3(C)[C@H]1[C@@H]2C
inactive: activation [1] -5.02% [at 8.39 µM] | activity change, negative = cytotoxicity [2] 3.36% [at 6.97 µM] | activation (H2AX phosphorylation) [3] 0.205% [at 14 µM] | activity change, negative = cytotoxicity [5] -1.3% [at 14 µM] | activity change, negative = cytotoxicity [6] -0.436% [at 6.97 µM] | activity change, negative = cytotoxic [7] -2.31% [at 6.97 µM] | cytotoxicity [8] -2.97% [at 6.97 µM] | activity change, negative = cytotoxic [9] -0.288% [at 6.97 µM] | cytotoxicity increase [10] -2.28% [at 6.97 µM] | viability change, negative = cytotoxic [11] 1.5% [at 6.97 µM] | max response [16] -0.328% | cytotoxicity increase [13] -10% [at 6.97 µM] | activity change, negative = cytotoxic [14] 1.67% [at 6.97 µM]

CC(C)(C)OC(=O)c1ccccc1C(=O)O
inactive: Potency [1] | outcome [2] | outcome [4] | outcome [5] | outcome [6] | outcome [7] | outcome [8] | outcome [9] | Potency [10] | outcome [15] | outcome [11] | max response [16] 0.795% | Potency [13] | outcome [14]

NS(=O)(=O)c1cc2c(cc1C(F)(F)F)NCNS2(=O)=O
inactive: Potency [1] | outcome [2] | outcome [3] | outcome [6] | outcome [7] | outcome [8] | outcome [9] | Potency [10] | outcome [15] | outcome [11] | max response [16] 14.4% | Potency [12] | Potency [13] | outcome [14]

CCCOc1ccc(C(=O)OCCN(CC)CC)cc1N
inactive: Potency [1] | outcome [2] | outcome [3] | outcome [5] | outcome [6] | outcome [7] | outcome [8] | outcome [9] | Potency [10] | outcome [15] | outcome [11] | Potency [12] | Potency [13] | outcome [14]

O=C(O)P(=O)(O)O
inactive: Potency [1] | outcome [2] | outcome [3] | outcome [4] | outcome [6] | outcome [7] | outcome [8] | outcome [9] | Potency [10] | outcome [15] | outcome [11] | Potency [12] | Potency [13] | outcome [14]

Reference: PubChem BioAssay (Tox21)
